Inconclusive results are not listed. Active and inactive are the calls of the source. Unless noted, the call rests on the fitted dose curve; in most records, active means well fitted curve in the direction sought with a large enough effect; inconclusive means small, poorly fitted or top-dose-only effect, or another doubt; inactive means no such curve, though single readings can be large; an effect the other way counts as inactive or inconclusive.
Assays:
[1] = AP1 Signaling Pathway (AID 357; active means well fitted curve in either direction with a large enough effect, not every such curve was filed as active;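 further: ME-180 reporter cells stimulated with EGF at its EC50 level; on the % scale 0 is the no-effect control and ±100 the full control effect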); conditions: ME-180 AP-1-bla reporter, EGF-induced, beta-lactamase ratio, 5 h; at 38 µM (top of the series)
Outline: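 Cells are seeded overnight, exposed to compound titrations and an EC50 level of EGF for 5 hours at 37 °C, then loaded with CCF4 dye for 2.5 hours. Beta-lactamase activity under the AP-1 element is read as a blue/green ratio.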

[2] = molecular target: Cytochrome P450 1A2 (Homo sapiens) (UniProt P05177); assay: p450-cyp1a2 (AID 410; calls by dose curve; further: potency means the concentration at half of the fitted maximal effect)
Outline: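 Luminescent readout of luciferin formed from Luciferin-ME by human CYP1A2; data normalized against complete inhibition by 57 uM furafylline. Enzyme 20nM, substrate 100uM at Km, 100mM KPO4 buffer, 60 min reaction at room temperature.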

[3] = NFAT Signaling Pathway (AID 444; active means well fitted curve in either direction with a large enough effect, not every such curve was filed as active;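 further: carbachol stimulus at about its EC50 of 1 µM final; on the % scale 0 is the no-effect control and ±100 the full control effect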); conditions: Jurkat NFAT-bla M1, carbachol, beta-lactamase ratio, 5 h; at 38 µM (top of the series)
Outline: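 Jurkat cells with NFAT-driven β-lactamase reporter and co-expressed M1 receptor, stimulated with carbachol (final 1 uM, ~EC50), compound titration, 5 h at 37 °C. CCF4 loaded 1 h at RT; 460/530 nm ratio gave %activity and AC50.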

[4] = Stat Signaling Pathway (AID 446; active means well fitted curve in either direction with a large enough effect, not every such curve was filed as active;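 further: ME-180 cervical cancer cells given 40 pM IL-6 alongside compound; SIE-controlled beta-lactamase reporter measured as 460/530 nm FRET emission ratio; on the % scale 0 is the no-effect control and ±100 the full control effect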); conditions: ME-180 SIE beta-lactamase reporter, IL-6 stimulated, 5 h; at 38 µM (top of the series)
Outline: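 ME-180 SIE-bla cells; overnight plating; cpd + IL-6 40 pM, 5 h, 37 C; LiveBLAzer 2.5 h RT; 460/530 nm emission ratio. Normalized to 300 pM IL-6 and 125 nM JAK inhibitor controls.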

[5] = molecular target: Glucocorticoid receptor (Homo sapiens) (UniProt P04150); assay: GR-GFP Redistribution (AID 450;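 active means compounds whose dose series gives a full or clear partial fitted curve of increased nuclear translocation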; further: potency means the concentration at half of the fitted maximal effect); conditions: U2OS GR-GFP nuclear translocation, laser cytometry, 2 h
Sequence of Glucocorticoid receptor (Homo sapiens) (P04150 whole entry, looked up, the tested form may be a part): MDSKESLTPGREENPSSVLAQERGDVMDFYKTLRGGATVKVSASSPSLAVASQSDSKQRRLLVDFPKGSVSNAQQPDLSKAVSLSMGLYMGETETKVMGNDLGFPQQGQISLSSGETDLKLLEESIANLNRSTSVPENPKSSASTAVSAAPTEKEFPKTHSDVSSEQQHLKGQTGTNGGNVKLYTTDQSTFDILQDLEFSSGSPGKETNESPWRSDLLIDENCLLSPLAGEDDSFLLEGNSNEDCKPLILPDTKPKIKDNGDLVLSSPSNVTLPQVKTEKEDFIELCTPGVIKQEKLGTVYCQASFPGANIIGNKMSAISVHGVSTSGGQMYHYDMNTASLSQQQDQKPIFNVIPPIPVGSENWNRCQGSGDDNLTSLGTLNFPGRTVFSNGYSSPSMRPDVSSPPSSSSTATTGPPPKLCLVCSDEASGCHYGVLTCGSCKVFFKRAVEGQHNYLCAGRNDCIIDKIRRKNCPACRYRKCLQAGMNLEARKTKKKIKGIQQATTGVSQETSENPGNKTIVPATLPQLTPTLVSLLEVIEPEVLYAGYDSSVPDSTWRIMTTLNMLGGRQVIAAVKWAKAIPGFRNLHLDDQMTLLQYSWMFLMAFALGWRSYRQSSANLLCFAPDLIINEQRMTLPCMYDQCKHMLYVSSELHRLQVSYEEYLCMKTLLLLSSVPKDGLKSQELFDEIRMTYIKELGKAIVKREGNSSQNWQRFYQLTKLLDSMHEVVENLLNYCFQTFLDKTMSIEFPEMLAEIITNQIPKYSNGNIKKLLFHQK

[6] = molecular target: Glucocorticoid receptor (Homo sapiens) (UniProt P04150); assay: GR-EFC Redistribution (AID 451; calls by dose curve; further: potency means the concentration at half of the fitted maximal effect); conditions: CHO-K1 GR-EFC translocation, beta-gal luminescence, 2 h
Outline: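 CHO-K1 cells expressing nuclear EA and GR-ED fragments of b-gal; compounds titrated up to 46 uM final, 2 h at 37 C. GR nuclear translocation read as complemented b-gal luminescence after 1 h RT detection.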

[7] = molecular target: Mitogen-activated protein kinase 10 (Mus musculus) (UniProt Q61831); assay: JNK3 AlphaScreen Assay (AID 530; active means well fitted curve in either direction with a large enough effect, not every such curve was filed as active;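 further: kinase came from lysate of stimulated human HepG2 cells; signal reports phosphorylation of biotinylated GST-cJun 1-79 at Ser73 with 10 µM ATP; on the % scale 0 is the no-effect control and ±100 the full control effect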)
Outline: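 Pre-activated (IL-1β/TNFα) JNK3 in HepG2 lysates phosphorylates biotin-GST-cJun(1-79), 10 uM ATP; anti-phospho-cJun(Ser73) AlphaScreen read at room temperature, pH 7.6 Tris buffer. Compounds pre-incubated 15 min as titrations.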

[8] = molecular target: 3',5'-cyclic-AMP phosphodiesterase 4B (Homo sapiens) (UniProt Q07343); assay: qHTS Assay for Inhibitors of PDE-IV (AID 607; active means well fitted activation curve with a large enough effect in the main read-out, with a control signal flat, not every such curve was filed as active; further: % of control where 0% means no effect)
Outline: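 ACTOne HEK293 cells carry a modified cAMP-gated CNG channel and express endogenous PDE4; plated 1000 cells/well, compounds up to 22.9 uM final. Membrane-potential dye fluorescence (ex 535/em 590) was read; parental cells received 10 uM forskolin + 100 uM RO 20-1724.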

[9] = molecular target: Guanine nucleotide-binding protein G(i) subunit alpha-1 (Homo sapiens) (UniProt P63096); assay: qHTS Assay for Inhibitors of RGS12 GoLoco Motif Activity (Green Fluorophore) (AID 879);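 further: 0% = labeled peptide with Gαi1 and full inhibition = labeled peptide alone without protein; negative values mean loss of peptide binding seen as reduced polarization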
Outline: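 Fluorescence polarization assay: 50 nM Gαi1 with 10 nM FITC-labeled RGS12 GoLoco peptide in 10 mM Tris pH 7.5, 150 mM NaCl, 0.1 mM GDP, 0.05% NP40, 10 min at room temperature with compound.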

[10] = molecular target: Cytochrome P450 3A4 (Homo sapiens) (UniProt P08684); assay: qHTS Assay for Activators of Cytochrome P450 3A4 (AID 885); further: nearly all actives have a fitted effect of over 65% in size
Outline: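 20nM CYP3A4 + 25uM Luciferin-PPXE (=KM), 200mM KPO4; cpd 10 min RT; NADPH regen, 60 min RT; stop w/ detection buffer, 20 min; luminescence. Normalized to 57 uM ketoconazole.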

[11] = molecular target: Muscarinic acetylcholine receptor M1 (Rattus norvegicus) (UniProt P08482); assay: qHTS Assay for Antagonists of Acetylcholine Muscarinic M1 Receptor: Kinetic Measurement of Intracellular Calcium Response (AID 943);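 further: Fluo-4 calcium signal as peak divided by basal fluorescence over 4 min; nearly all actives have a fitted effect of over 75% in size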
Sequence of Muscarinic acetylcholine receptor M1 (Rattus norvegicus) (P08482 whole entry, looked up): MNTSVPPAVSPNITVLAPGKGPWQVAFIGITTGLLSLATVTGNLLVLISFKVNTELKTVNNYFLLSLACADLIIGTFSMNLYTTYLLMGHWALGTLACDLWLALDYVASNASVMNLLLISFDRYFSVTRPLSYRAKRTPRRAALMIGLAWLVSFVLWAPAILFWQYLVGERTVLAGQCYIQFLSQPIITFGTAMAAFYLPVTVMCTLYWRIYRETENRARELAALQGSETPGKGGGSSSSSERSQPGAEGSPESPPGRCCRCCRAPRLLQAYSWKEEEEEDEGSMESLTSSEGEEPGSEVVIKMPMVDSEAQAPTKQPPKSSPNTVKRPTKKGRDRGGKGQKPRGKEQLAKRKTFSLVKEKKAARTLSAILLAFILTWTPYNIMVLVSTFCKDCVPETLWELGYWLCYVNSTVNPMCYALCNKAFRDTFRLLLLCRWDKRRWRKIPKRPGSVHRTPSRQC
Outline: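 Rat M1-CHO cells, 2000/well, overnight → Fluo-4 no-wash dye with probenecid, 1 h 37C → compound 10 min, room temp → basal read 6 s → carbachol EC80 (100 nM) → 4 min kinetic read; peak/basal.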

[12] = molecular target: Pyruvate kinase (Leishmania mexicana) (UniProt Q27686); assay: qHTS Validation Assay for Inhibitors of Leishmania Mexicana Pyruvate Kinase (AID 945);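 further: 0% = DMSO only neutral control wells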
Sequence of Pyruvate kinase (Leishmania mexicana) (Q27686 2-499 E452W): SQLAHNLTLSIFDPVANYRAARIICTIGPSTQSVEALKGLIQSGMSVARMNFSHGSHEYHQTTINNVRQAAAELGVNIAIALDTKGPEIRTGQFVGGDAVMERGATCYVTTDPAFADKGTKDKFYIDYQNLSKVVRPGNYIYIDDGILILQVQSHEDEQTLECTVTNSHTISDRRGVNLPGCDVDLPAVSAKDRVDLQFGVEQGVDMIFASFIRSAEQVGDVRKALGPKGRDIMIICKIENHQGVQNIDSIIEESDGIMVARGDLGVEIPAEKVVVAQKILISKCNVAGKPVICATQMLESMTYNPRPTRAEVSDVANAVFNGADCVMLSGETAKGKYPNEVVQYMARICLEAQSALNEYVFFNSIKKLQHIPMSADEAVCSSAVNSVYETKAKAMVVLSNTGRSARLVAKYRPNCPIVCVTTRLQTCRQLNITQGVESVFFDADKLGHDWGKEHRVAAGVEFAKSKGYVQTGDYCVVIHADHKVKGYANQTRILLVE
Outline: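 Compounds are tested as eight-point concentration series. Reactions contain 0.2 nM LmPYK E451W, 0.5 mM PEP, 0.1 mM ADP, 7 mM MgCl2 and 50 mM KCl at pH 7.2, run 1 h at room temperature, then read by PKLight luminescence.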

[13] = molecular target: Pyruvate kinase PKM (Homo sapiens) (UniProt P14618); assay: qHTS Assay for Activators of Human Muscle Pyruvate Kinase (AID 954; active means well fitted curve in the direction sought with a large enough effect, not every such curve was filed as active;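 further: 0% = uninhibited enzyme and -100% = no enzyme or full thiadiazolimine inhibition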)
Sequence of Pyruvate kinase PKM (Homo sapiens) (P14618 whole entry, looked up): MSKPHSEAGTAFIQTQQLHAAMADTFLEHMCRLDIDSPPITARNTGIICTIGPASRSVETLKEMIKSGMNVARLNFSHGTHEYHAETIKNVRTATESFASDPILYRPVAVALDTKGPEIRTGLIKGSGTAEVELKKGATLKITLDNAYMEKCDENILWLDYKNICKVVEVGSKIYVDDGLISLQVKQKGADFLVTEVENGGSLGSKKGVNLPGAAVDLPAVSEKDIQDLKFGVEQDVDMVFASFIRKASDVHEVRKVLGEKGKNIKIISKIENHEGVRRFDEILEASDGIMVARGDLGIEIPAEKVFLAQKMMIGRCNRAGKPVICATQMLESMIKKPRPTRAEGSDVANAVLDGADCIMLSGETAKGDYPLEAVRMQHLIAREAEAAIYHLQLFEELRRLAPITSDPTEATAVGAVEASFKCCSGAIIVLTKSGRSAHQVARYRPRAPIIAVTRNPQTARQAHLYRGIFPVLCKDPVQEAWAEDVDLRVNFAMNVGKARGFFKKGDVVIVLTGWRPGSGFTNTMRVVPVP
Outline: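 Luminescence from a luciferase ATP-detection/stop reagent reported PKM2 activity. Reactions contained 0.1 nM purified human enzyme, 0.5 mM PEP, 0.1 mM ADP and 7 mM MgCl2 at pH 7.2, run 1 h at RT.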

[14] = molecular target: Alpha-galactosidase A (Homo sapiens) (UniProt P06280); assay: Counterscreen for Glucocerebrosidase Inhibitors: qHTS Assay for Human alpha-Galactosidase at pH 4.5 (AID 992); further: 0% is about no effect
Sequence of Alpha-galactosidase A (Homo sapiens) (P06280 whole entry, looked up): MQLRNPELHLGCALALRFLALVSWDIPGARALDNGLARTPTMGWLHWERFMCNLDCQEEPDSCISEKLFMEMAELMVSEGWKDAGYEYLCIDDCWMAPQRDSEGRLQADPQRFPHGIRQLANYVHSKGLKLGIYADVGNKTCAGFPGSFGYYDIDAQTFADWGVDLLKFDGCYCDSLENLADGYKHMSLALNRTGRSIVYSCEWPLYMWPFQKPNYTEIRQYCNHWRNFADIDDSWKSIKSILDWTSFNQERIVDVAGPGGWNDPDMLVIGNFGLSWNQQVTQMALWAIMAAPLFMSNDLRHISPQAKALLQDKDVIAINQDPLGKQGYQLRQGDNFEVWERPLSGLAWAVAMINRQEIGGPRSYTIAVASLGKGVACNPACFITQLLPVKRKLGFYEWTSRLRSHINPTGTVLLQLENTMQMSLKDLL
Outline: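 Enzyme at 2 nM final was combined with compound (0.7 nM to 77 uM) and 80 uM 4-methylumbelliferyl alpha-D-galactopyranoside in 50 mM citric acid, 0.005% Tween-20, pH 4.5. After 20 min at room temperature, fluorescence was read (Ex 365/Em 440 nm); AC50 came from Hill fits.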

[15] = molecular target: alpha-glucosidase (Oryza sativa, rice) (UniProt Q653V4); assay: Counterscreen for Glucocerebrosidase Inhibitors: qHTS Assay for Rice alpha-Glucosidase at pH 5.0 (AID 997);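 further: 0% = full activity with enzyme and -100% = basal without enzyme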
Outline: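 Rice alpha-glucosidase (4 nM final) with 400 uM 4-methylumbelliferyl-alpha-D-glucopyranoside in citrate buffer pH 5.0, 20 min at room temperature, stopped at pH 10; fluorescence 365/440 nm, compounds 0.7 nM–77 uM, AC50 from Hill fits.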

[16] = qHTS Assay for Lipid Storage Modulators (AID 1519; calls by dose curve); conditions: Drosophila S3 cells, BODIPY lipid droplet/cell ratio, laser cytometry, cells loaded with oleic acid
Outline: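 Cells seeded at 5,000 per well were treated with compounds over a concentration series and loaded with oleic acid (400 uM, as added). Lipid droplet fluorescence (488 nm excitation, 500-530 nm channel) was read by laser-scanning cytometry and normalized to 20 uM Triacsin C.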

[17] = molecular target: DNA repair nuclease/redox regulator APEX1 (Homo sapiens) (UniProt P27695); assay: qHTS Validation Assay for Inhibitors of the Human Apurinic/apyrimidinic Endonuclease 1 (APE1) (AID 1705)
Sequence of DNA repair nuclease/redox regulator APEX1 (Homo sapiens) (P27695 whole entry, looked up): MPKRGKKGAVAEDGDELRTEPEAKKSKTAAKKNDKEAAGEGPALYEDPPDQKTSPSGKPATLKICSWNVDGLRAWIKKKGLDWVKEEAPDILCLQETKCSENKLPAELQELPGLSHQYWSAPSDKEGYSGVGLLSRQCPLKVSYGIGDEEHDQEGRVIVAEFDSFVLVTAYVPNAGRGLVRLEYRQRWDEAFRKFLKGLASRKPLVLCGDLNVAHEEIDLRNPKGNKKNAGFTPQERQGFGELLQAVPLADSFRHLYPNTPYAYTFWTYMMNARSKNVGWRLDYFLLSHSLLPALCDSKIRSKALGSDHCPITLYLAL
Outline: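 Human APE1 was preincubated with compound for 15 min at room temperature, then 50 nM (final) THF-abasic double-stranded DNA substrate bearing 5'-TAMRA and 3'-BHQ-2 was added. Incision-driven fluorescence rise (ex 525/em 598 nm) was read kinetically.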

[18] = Counterscreen for APE1 Inhibitors: Fluorescent Dye Displacement Validation Assay (AID 1707);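 further: plate controls were ThO with dsDNA and no compound for no effect and ThO without dsDNA for full effect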
Outline: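 Thiazole Orange displacement from dsDNA: 250 nM ThO with 50 nM TAMRA-labelled abasic-site (tetrahydrofuran) duplex in 50 mM Tris-HCl pH7.5, 50mM NaCl, 2 mM MgCl2, 0.01% Tween-20. Loss of endpoint fluorescence (ex 480 nm, em 540 nm) flags DNA binders.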

[19] = qHTS for differential inhibitors of proliferation of Plasmodium falciparum line GB4 (AID 1816); conditions: Potency: Plasmodium falciparum GB4 proliferation inhibition;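 further: parasite growth measured after 72 h incubation; 0% = vehicle DMSO and -100% = reference inhibitor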
[20] = qHTS for differential inhibitors of proliferation of Plasmodium falciparum line 3D7 (AID 1876);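 further: parasite growth measured after three days of culture; 0% = vehicle wells and -100% = reference inhibitor wells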
[21] = qHTS for differential inhibitors of proliferation of Plasmodium falciparum line D10 (AID 1877);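 further: parasites grown with compound for 72 h before DNA staining; plate controls were vehicle wells for no effect and reference inhibitor wells for full effect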
[22] = qHTS for differential inhibitors of proliferation of Plasmodium falciparum line Dd2 (AID 1882); conditions: Potency: Plasmodium falciparum Dd2 proliferation inhibition;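 further: plate controls were DMSO vehicle for no effect and 0.29 µM artemisinin for full effect; nearly all actives have a fitted effect of over 65% in size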
Outline: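 Dd2-infected erythrocytes (0.3% parasitemia, 2.5% hematocrit final) incubated with compound 72 h at 37 C, 5% CO2; lysed with saponin/Triton buffer containing SYBR Green I, incubated overnight in the dark, then read by fluorescence (485/535 nm). Normalized to 0.29 uM artemisinin and DMSO.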

[23] = qHTS for differential inhibitors of proliferation of Plasmodium falciparum line HB3 (AID 1886); conditions: Potency: Plasmodium falciparum HB3 proliferation inhibition;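 further: parasites grown with compound for 72 h before SYBR Green readout; plate controls were vehicle for no effect and reference inhibitor for full effect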
[24] = molecular target: Ferritin light chain (Equus caballus) (UniProt P02791); assay: qHTS Validation Assay for Identification of Novel General Anesthetics (AID 2323); further: on the % scale 0 is the no-effect control and ±100 the full control effect
Sequence of Ferritin light chain (Equus caballus) (P02791 2-175 limits assumed): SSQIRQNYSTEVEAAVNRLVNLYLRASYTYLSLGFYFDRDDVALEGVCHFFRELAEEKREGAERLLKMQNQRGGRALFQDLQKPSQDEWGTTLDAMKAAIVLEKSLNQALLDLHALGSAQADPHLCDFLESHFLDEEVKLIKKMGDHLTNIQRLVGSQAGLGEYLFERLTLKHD
Outline: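 Competitive displacement of profluorescent 1-aminoanthracene (1-AMA, 50% saturated solution in PBS) from 10 uM horse-spleen apoferritin. Compounds incubated 10 min at room temperature; fluorescence read at 380 nm excitation/535 nm emission, normalized to free 1-AMA and complex, fitted with four-parameter Hill equation.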

[25] = molecular target: ATP-dependent DNA helicase Q1 (Homo sapiens) (UniProt P46063); assay: qHTS Validation Assay for Inhibitors of RecQ-Like Dna Helicase 1 (RECQ1) (AID 2353);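 further: plate controls were DMSO vehicle for no effect and enzyme-free control for full effect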
Sequence of ATP-dependent DNA helicase Q1 (Homo sapiens) (P46063 whole entry, looked up): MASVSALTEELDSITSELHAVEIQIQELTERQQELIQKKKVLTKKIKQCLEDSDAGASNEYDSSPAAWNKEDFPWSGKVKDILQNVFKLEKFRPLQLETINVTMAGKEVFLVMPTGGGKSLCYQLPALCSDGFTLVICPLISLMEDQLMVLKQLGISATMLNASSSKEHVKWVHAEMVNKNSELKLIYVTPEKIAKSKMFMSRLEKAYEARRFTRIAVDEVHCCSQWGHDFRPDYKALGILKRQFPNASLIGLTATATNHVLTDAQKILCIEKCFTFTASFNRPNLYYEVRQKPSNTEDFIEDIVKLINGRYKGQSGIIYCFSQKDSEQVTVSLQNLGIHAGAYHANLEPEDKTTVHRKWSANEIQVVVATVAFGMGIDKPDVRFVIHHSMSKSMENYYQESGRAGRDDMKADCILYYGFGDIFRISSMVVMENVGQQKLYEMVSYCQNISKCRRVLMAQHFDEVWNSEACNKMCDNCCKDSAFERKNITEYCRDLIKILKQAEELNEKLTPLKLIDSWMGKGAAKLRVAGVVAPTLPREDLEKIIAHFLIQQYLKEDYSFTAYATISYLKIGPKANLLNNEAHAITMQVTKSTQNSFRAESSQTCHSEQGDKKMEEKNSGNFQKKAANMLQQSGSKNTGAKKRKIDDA
Outline: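 50 nM RECQ1T1 preincubated 15 min with compound in Tris pH 8.0 buffer with MgCl2, DTT, Tween-20 and 2.5 ug/ml poly(dI-dC); started with 200 nM TAMRA/BHQ-2 forked duplex and 2 mM ATP. Unwinding read as fluorescence (525/598 nm), two reads 2 h apart.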

[26] = Quantitative high throughput screen for delayed death inhibitors of the malarial parasite plastid, 96 hour incubation (AID 488745);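 further: luciferase-expressing P. falciparum in erythrocytes at 2% hematocrit and 0.1% parasitemia; on the % scale 0 is the no-effect control and ±100 the full control effect; nearly all actives have a fitted effect of over 70% in size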
Outline: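 Infected erythrocytes were added to compound in Albumax-supplemented RPMI 1640 at 0.1% parasitemia and 2% hematocrit (final), incubated 96 h at 37 C under 5% CO2, then luciferase reagent was added and luminescence measured.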

[27] = Quantitative high throughput screen for delayed death inhibitors of the malarial parasite plastid, 48 hour incubation (AID 488752); further: on the % scale 0 is the no-effect control and ±100 the full control effect; nearly all actives have a fitted effect of over 65% in size
Outline: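 Readout is firefly luciferase luminescence from a reporter integrated into the parasite genome, with lower signal taken as inhibited growth. Infected red cells (0.1% parasitemia, 2% hematocrit final) are cultured with compound for one 48 h cycle at 37 C.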

[28] = molecular target: M-phase phosphoprotein 8 (Homo sapiens) (UniProt Q99549); assay: qHTS Validation Assay for Inhibitors for MPP8 Chromodomain Interactions with Methylated Histone Tails (AID 488949);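 further: AlphaScreen signal from MPP8 chromodomain bound to biotinylated H3K9me3 peptide; top concentration of the series differs between compounds; on the % scale 0 is the no-effect control and ±100 the full control effect; nearly all actives have a fitted effect of over 55% in size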
Outline: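 MPP8 (50 nM) was preincubated with biotinylated H3(1-18)K9me3 peptide (50 nM) in PBS pH 7.4, 0.01% Tween-20 for 30 min at room temperature, then with compounds for 30 min; binding was detected by AlphaScreen.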

[29] = molecular target: Transient receptor potential cation channel subfamily V member 1 (Homo sapiens) (UniProt Q8NER1); assay: HTS Assay for Compounds that Act as Enhancers of the Vanilloid Receptor 1 (AID 488979); further: 0% is about no effect
Outline: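 TRPV1 cells loaded with Fluo-8 calcium dye; compound added and Ca2+ signal (ex 480/em 520 nm) followed 3 min, then capsaicin at EC20 added and read 2 more min to detect enhancement.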

[30] = molecular target: Thyrotropin receptor (Homo sapiens) (UniProt P16473); assay: qHTS Assay for Antagonists of the Thyroid Stimulating Hormone Receptor (AID 488980); further: 0% is about no effect
Sequence of Thyrotropin receptor (Homo sapiens) (P16473 whole entry, looked up): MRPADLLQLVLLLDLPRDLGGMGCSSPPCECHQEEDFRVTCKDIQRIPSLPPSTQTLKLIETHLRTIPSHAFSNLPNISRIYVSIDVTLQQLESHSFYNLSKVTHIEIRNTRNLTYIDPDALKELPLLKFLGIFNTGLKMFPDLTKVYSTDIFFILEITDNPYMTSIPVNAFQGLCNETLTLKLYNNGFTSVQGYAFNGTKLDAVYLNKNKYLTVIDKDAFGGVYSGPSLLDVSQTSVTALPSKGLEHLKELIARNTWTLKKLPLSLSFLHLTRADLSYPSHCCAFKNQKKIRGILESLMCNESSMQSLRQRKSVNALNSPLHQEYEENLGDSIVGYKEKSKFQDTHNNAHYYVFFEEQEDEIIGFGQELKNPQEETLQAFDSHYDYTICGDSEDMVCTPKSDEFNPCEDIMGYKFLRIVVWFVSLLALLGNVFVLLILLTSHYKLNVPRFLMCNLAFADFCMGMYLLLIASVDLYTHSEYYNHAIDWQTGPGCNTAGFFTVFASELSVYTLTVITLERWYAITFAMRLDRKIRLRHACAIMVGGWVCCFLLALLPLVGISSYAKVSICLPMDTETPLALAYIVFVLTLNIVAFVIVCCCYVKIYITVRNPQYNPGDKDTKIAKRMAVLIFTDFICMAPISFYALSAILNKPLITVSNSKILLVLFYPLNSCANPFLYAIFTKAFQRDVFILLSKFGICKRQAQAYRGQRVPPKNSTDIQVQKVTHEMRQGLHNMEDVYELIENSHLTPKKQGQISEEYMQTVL
Outline: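 HEK293 cells transfected with human TSHR, suspended in HEPES-buffered HBSS with 70 uM RO 20-1724, were treated with compounds plus TSH at EC80 (4 nM final). cAMP was measured by competitive HTRF (cryptate anti-cAMP antibody, cAMP-d2 acceptor).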

[31] = molecular target: Thyrotropin-releasing hormone receptor (Homo sapiens) (UniProt P34981); assay: qHTS for Small Molecule Agonists and Allosteric Enhancers of Human TRH Receptor: Validation Screen for Agonists (AID 493127;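 active means calcium activation more than 3 SD above the typical response in the agonist read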;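 further: intracellular calcium rise by fluo-8 fluorescence before TRH EC20 addition; 0% is about no effect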); conditions: TRH receptor agonist cell assay; at 2 µM; stronger effect = higher value
Sequence of Thyrotropin-releasing hormone receptor (Homo sapiens) (P34981 whole entry, looked up): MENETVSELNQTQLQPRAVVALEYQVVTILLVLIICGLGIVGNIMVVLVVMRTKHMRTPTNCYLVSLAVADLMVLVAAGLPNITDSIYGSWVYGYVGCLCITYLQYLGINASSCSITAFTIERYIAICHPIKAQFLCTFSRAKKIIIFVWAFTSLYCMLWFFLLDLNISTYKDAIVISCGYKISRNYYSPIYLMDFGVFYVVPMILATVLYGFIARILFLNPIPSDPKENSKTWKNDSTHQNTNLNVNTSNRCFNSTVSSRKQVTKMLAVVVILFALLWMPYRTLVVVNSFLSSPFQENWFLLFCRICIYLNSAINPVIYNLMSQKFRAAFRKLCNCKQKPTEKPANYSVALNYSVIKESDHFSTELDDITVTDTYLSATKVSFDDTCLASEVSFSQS
Outline: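 Cells 2000/well, 10% FCS, 18 h 33.5C/5% CO2 → fluo-8 Ca dye, RT 30 min–1.5 h → FDSS baseline 10 × 1 s → compound added → 230 cycles (1 s/cycle) agonist mode. TRH controls.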

[32] = Validation screen for small molecules that induce DNA re-replication in SW480 colon adenocarcinoma cells (AID 504364); further: 0% is about no effect
Outline: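 250 cells/well; compound pinned in; 48 hr, 37 C, 5% CO2; Hoechst added, 40 min; nuclear fluorescence imaged, 405 ex / 500-530 em; re-replication scored as increase in high-intensity nuclei.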

[33] = molecular target: Voltage-gated inwardly rectifying potassium channel KCNH2 (Homo sapiens) (UniProt Q12809); assay: qHTS Assay for Small Molecule Inhibitors of the Human hERG Channel Activity (AID 588834);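 further: top concentration of the series differs between compounds; on the % scale 0 is the no-effect control and ±100 the full control effect; lower thallium flux fluorescence means stronger hERG block; nearly all actives have a fitted effect of over 50% in size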
Outline: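 U2OS cells transduced with hERG via BacMam (MOI ~100), plated 2000/well, loaded with FluxOR thallium dye, compound ~10 min, then stimulation buffer; fluorescence decrease read kinetically; AC50 from Hill fits.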

[34] = test system: Zika virus NS2B-NS3 protease; assay: Primary screen GU AMC qHTS for Zika virus inhibitors (AID 1347154);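 further: 0% = no-inhibitor control and -100% = no-enzyme control; nearly all actives have a fitted effect of over 70% in size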
Outline: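 Unlinked Zika NS2B hydrophilic domain–NS3 protease complex at 25 nM in 10 mM Tris-HCl pH 8.0, 0.01% Tween 20, with an AMC peptide substrate. Fluorescence change (340/450 nm) over 15 min at room temperature, normalized to controls, fitted to 4-parameter Hill.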

[35] = Primary qHTS for small molecule stabilizers of the endoplasmic reticulum resident proteome: Secreted ER Calcium Modulated Protein (SERCaMP) assay (AID 1508630); further: on the % scale 0 is the no-effect control and ±100 the full control effect
Outline: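 GLuc-SERCaMP-expressing SH-SY5Y cells, pretreated 16 h with compound, are challenged with thapsigargin to empty ER calcium stores; after 4 h, coelenterazine is added directly to the medium and luminescence is imaged.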

COc1ccccc1NC(=O)Nc1nc(-c2cccnc2)nc2ccccc12
active: Potency [2] 2.51 µM
inactive: activity change, negative = inhibition [1] 12.1% | activity change, negative = inhibition [3] 4.7% | activity, negative = inhibition [4] 4.21% | Potency [5] > 46 µM | Potency [6] > 46 µM | Potency [7] | Potency [8] | outcome [9] | Potency [10] | Potency [11] | Potency [12] | outcome [13] | outcome [14] | outcome [15] | activity change, negative = inhibition ([16]; at 57.5 µM (top of the series)) -0.716% | Potency [17] | Potency [18] | Potency [19] | Potency [20] | Potency [21] | Potency [22] | Potency [23] | outcome [24] | Potency [25] | Potency [26] | Potency [27] | Potency [28] | outcome [29] | outcome [30] | activation [31] 0.25% | outcome [32] | Potency [33] | Potency [34] | Potency [35]
-30.6%: max response ([16]; measured here: cell count channel max response)
-29%: max response ([16]; measured here: lipid channel max response)
